# Measurements published in PubChem BioAssay (Tox21).
# Unmarked numbers belong to inactive results. The source made the active and inactive calls. Calls follow the shape of the dose curve; as a rule, active = well fitted curve in the direction sought with a large enough effect in the repeat runs; inconclusive = weak or mixed curves; inactive = flat fitted curve, though single readings scatter.
# Assay: qHTS assay to test for compound auto fluorescence at 590 nm (red) in HepG2 cells (AID 720674)
# Conditions: HepG2 autofluorescence, red 540/590 nm, 1 h; series mostly up to 91.3 µM; fluorescence, relative to Rose Bengal: at the top concentration
# Source text: U.S. Tox21 Program National Center for Advancing Translational Sciences [NCATS] NIH Chemical Genomics Center [NCGC] U.S. Environmental Protection Agency [EPA] National Institutes of Environmental Health Sciences [NIEHS] National Toxicology Program [NTP] U.S. Food and Drug Administration [FDA] Tox21 Assay Overview: Compound auto fluorescence often interferes with screening of the compound library against various biological targets and signaling pathways. Some of these compounds may have fluorophoric properties. Such properties may interfere with the assay outputs resulting in false positives and/or negatives. To decrease such complications and ensure the compound activities are relevant in terms of biological response, the Tox21 10K compound library was screened for auto fluorescence. From the fluorophores used as reporter signals in our screening assays, the auto fluorescence equivalencies of compounds against three fluorophores have been evaluated: Triamterene, Fluorescein and Rose Bengal sodium for blue, green and red fluorescence, respectively. The fluorescence intensities were measured using Excitation/Emission wavelengths at 405/460nm, 485/535nm and 540/590nm for blue, green and red labels, respectively. This assay includes the red fluorescence data.
# Tox21 Assay Protocol Summary: 2,000 HepG2 cells in 5 uL of culture medium (MEM containing 10% FBS) per well were dispensed into black wall/clear bottom 1536-well plates using a Multidrop Combi Dispenser (ThermoFisher Scientific, Waltham, MA). The assay plates were incubated overnight at 37 C to allow cell attachment to the well bottom, followed by the transfer of 23 nL compound or DMSO vehicle by a pintool work station (Kalypsys , San Diego, CA). After the assay plates were incubated for 1 hr at 37 C and 5% CO2, fluorescence intensities in the assay plates were measured by an Envision (PerkinElmer, Shelton, CT) plate reader using three labels for measuring blue, green and red fluorescence at […] 460, 535 and 590 nm respectively.
# % is scaled to controls: 0 for no effect and ±100 for the full control effect.
Structure (SMILES),"fluorescence, relative to Rose Bengal",outcome
C[C@]12CCC(=O)C=C1C=C[C@@H]1[C@@H]2CC[C@@]2(C)[C@H]1CC[C@@]21CCC(=O)O1,0.283% [at 46 µM],–
CC1CC(O)CC(C)(C)C1 (stereo not given),–,inactive
CCn1nc(C)c2c1C(=O)NCC(c1ccc(O)cc1)=N2,-0.0455%,–
CN1CCN(c2c(F)cc3c(=O)c(C(=O)O)cn4c3c2OCN4C)CC1,0.41% [at 46 µM],–
COCC(O)CO (stereo not given),0.0066% [at 95.7 µM],–
CO[C@@]12[C@H](COC(N)=O)C3=C(C(=O)C(C)=C(N)C3=O)N1C[C@@H]1N[C@@H]12,0.11% [at 46 µM],–
C(=C\c1ccccc1)/CN1CCN(C(c2ccccc2)c2ccccc2)CC1,-0.246% [at 18.6 µM],–
NC(=O)Cn1c(=O)cc(CCN2CCN(c3nccc4sccc34)CC2)c2ccc(F)cc21,-0.0733%,–
CC1=C(C=O)C(C)(C)CCC1,0.0745%,–
CCCCCCCCCCCCCCCCBr,0.0532% [at 18.6 µM],–
C=CC(C)=CCC=C(C)C,0.12%,–
NC(=O)Nc1ccc(Cl)cc1,0.0335%,–
CCCCCCOC(=O)C(C)C,-0.149%,–
CCCOCCOCCO,0.0993%,–
CCCCCCCCCCCC[N+](C)(C)CC(=O)[O-],0.0781%,–
Nc1ccc(S(=O)(=O)O)c(N)c1,0.145%,–
Cc1ccc(S(=O)(=O)NC2CCCCC2)cc1,0.041%,–
COc1cc2[nH]c(=O)[nH]c(=O)c2cc1OC,0.0405% [at 18.6 µM],–
Cc1cc(O)c(C(C)C)cc1Cl,–,inactive
CCN(Cc1cccc(S(=O)(=O)O)c1)c1ccc(C(=C2C=CC(=[N+](CC)Cc3cccc(S(=O)(=O)[O-])c3)C=C2)c2ccccc2)cc1,0.0093%,–

Structure (SMILES),"fluorescence, relative to Rose Bengal",outcome
CC(=O)Oc1ccc2c(c1)CC[C@@H]1[C@@H]2CC[C@]2(C)[C@@H](O)CC[C@@H]12,-0.302% [at 46 µM],–
CC(=O)OCC(=O)[C@@]12OC(C)(C)O[C@@H]1C[C@H]1[C@@H]3C[C@H](F)C4=CC(=O)C=C[C@]4(C)[C@@]3(F)[C@@H](O)C[C@@]12C,0.821% [at 18.6 µM],–
CC1=CC(=O)CC(C)(C)C1(O)/C=C/C(C)=C\C(=O)O (stereo not given),0.0194%,–
O=C(O)Cc1ccc(-c2ccccc2)cc1,0.37% [at 18.6 µM],–
CC(C)=CC=O,-0.0928% [at 95.7 µM],–
C=CC(C)(O)CCCC(C)CCCC(C)CCCC(C)C (stereo not given),-0.113%,–
CCCCCCCCCOC(C)=O,-0.0147%,–
CCCC(=O)O[C@]1(C(=O)COC(=O)CC)CC[C@H]2[C@@H]3CCC4=CC(=O)CC[C@]4(C)[C@H]3[C@@H](O)C[C@@]21C,0.129% [at 46 µM],–
C=CC(=C)CCCC(C)(C)OC(C)=O,-0.365%,–
O=C(O)C(Cc1cc(I)c(O)c(I)c1)c1ccccc1 (stereo not given),0.51% [at 46 µM],–
C[Si]1(C)O[Si](C)(C)O[Si](C)(C)O1,0.217%,–
C=CCCCCCCCCCCCCCCCC,0.0868% [at 3.72 µM],–
COc1cc2c(N3CCN(C(=O)Nc4ccc(OC(C)C)cc4)CC3)ncnc2cc1OCCCN1CCCCC1,-0.888% [at 46 µM],–
CC(C)c1nnc2ccc(-c3ocnc3-c3cc(F)ccc3F)cn12,0.0688%,–
CCCCC/C(=C\c1ccccc1)CO,0.0353% [at 95.7 µM],–
NC(=O)Nc1ccc(Cl)c(Cl)c1,-0.45%,–
CC#N,-0.304%,–
CCCCC(CC)COC(=O)COc1ccc(Cl)cc1C (stereo not given),0.0402%,–
c1cnc2c(n1)CCCC2,-0.188%,–
[O]=[Bi],-0.152% [at 3.72 µM],–
